For orientation: inhibition means the drop in the measured response relative to a control, in per cent.

For assay [1], the target named is Sphingosine kinase 1 (Homo sapiens) (UniProt Q9NYA1). To be noted: at 1 µM.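 Note: mean SPHK1 inhibition value reported from the GSK PKIS kinase panel screen.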
The target of assay [2] is T1, Sphingosine kinase 2 (Homo sapiens) (UniProt Q9NRA0).
T1 sequence (whole entry): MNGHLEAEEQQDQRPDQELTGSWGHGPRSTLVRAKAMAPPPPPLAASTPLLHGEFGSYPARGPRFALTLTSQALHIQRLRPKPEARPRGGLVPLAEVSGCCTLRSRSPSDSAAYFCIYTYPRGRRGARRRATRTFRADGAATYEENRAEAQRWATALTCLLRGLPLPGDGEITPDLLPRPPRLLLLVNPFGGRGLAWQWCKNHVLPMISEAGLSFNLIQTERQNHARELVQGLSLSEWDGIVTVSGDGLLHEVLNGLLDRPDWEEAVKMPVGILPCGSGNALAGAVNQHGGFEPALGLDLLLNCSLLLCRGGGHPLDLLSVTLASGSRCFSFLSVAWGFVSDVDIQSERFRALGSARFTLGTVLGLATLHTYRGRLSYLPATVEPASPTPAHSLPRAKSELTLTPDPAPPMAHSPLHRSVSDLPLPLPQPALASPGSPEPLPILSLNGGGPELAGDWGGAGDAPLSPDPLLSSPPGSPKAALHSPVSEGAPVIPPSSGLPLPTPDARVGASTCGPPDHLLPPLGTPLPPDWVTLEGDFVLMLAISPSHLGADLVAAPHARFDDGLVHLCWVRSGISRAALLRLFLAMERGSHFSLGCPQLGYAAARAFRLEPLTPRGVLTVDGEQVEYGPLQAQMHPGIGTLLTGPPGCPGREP
The note with it: at 0.1 µM.

Assay [3] has as its target T1, Sphingosine kinase 2 (Homo sapiens). To be noted: at 1 µM.
The target of assay [4] is Casein kinase II subunit alpha (Homo sapiens) (UniProt P68400). To be noted: at 0.1 µM.
Chain of Casein kinase II subunit alpha (Homo sapiens) (P68400 whole entry, looked up): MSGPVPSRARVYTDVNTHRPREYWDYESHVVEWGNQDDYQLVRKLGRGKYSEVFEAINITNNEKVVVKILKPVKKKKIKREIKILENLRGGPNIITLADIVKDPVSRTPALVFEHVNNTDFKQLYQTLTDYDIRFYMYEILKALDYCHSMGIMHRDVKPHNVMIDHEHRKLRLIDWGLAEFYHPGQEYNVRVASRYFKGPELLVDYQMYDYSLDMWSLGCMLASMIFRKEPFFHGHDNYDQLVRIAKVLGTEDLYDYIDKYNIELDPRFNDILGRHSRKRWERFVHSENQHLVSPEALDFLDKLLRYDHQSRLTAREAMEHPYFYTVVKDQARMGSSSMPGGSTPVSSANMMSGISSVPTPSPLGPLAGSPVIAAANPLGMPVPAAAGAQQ
Assay [5] has the same target. To be noted: at 1 µM.
For assay [6], the target named is T2, Inhibitor of nuclear factor kappa-B kinase subunit alpha (Homo sapiens) (UniProt O15111).
T2 sequence (whole entry): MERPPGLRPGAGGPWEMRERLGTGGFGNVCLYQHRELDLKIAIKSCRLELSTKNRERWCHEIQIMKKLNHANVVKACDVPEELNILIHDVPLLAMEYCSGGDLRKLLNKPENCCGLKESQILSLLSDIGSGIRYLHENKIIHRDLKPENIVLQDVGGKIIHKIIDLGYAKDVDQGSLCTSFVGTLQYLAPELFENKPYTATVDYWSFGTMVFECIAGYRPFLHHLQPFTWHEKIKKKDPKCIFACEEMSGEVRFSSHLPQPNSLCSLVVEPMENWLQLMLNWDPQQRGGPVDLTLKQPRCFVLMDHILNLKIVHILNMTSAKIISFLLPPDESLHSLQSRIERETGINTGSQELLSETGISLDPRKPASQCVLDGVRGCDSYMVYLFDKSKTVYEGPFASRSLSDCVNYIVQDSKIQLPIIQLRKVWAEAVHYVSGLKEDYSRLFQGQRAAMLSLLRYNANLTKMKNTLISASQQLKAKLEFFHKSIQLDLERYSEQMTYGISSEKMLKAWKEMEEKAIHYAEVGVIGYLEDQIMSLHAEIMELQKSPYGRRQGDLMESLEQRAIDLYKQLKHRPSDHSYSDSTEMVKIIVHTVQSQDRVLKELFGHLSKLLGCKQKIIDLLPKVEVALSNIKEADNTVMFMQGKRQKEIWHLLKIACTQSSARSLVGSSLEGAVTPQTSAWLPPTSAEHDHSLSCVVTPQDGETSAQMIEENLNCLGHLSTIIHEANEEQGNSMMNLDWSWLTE
To be noted: at 0.1 µM.

Assay [7] concerns the target T2, Inhibitor of nuclear factor kappa-B kinase subunit alpha (Homo sapiens). To be noted: at 1 µM.
Assay [8] deals with T3, Inhibitor of nuclear factor kappa-B kinase subunit beta (Homo sapiens) (UniProt O14920).
T3 sequence (whole entry): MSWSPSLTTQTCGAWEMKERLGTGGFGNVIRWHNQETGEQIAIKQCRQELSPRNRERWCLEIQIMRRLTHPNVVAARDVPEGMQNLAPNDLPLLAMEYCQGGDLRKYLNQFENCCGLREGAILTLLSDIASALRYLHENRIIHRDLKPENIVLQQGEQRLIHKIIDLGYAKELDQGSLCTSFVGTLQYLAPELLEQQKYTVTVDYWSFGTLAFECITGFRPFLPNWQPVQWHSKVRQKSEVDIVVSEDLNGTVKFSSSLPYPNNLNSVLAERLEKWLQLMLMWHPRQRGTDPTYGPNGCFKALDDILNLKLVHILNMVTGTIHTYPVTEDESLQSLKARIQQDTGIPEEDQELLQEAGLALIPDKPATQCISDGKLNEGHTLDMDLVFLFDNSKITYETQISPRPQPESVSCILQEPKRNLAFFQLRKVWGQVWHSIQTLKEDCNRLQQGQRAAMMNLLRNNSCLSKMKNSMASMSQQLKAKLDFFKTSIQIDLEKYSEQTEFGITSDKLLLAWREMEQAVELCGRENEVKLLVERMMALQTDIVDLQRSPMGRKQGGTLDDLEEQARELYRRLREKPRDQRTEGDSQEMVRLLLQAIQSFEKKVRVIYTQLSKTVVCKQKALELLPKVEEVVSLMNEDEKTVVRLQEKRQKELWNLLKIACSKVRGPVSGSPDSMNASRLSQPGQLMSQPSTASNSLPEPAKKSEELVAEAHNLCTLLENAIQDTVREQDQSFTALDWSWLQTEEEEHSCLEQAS
To be noted: at 0.1 µM.

Assay [9] has as its target T3, Inhibitor of nuclear factor kappa-B kinase subunit beta (Homo sapiens). To be noted: at 1 µM.
In assay [10] the target is T4, Inhibitor of nuclear factor kappa-B kinase subunit epsilon (Homo sapiens) (UniProt Q14164).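 Note: mean inhibition of IKKε reported, from the GSK PKIS dataset.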
T4 sequence (whole entry): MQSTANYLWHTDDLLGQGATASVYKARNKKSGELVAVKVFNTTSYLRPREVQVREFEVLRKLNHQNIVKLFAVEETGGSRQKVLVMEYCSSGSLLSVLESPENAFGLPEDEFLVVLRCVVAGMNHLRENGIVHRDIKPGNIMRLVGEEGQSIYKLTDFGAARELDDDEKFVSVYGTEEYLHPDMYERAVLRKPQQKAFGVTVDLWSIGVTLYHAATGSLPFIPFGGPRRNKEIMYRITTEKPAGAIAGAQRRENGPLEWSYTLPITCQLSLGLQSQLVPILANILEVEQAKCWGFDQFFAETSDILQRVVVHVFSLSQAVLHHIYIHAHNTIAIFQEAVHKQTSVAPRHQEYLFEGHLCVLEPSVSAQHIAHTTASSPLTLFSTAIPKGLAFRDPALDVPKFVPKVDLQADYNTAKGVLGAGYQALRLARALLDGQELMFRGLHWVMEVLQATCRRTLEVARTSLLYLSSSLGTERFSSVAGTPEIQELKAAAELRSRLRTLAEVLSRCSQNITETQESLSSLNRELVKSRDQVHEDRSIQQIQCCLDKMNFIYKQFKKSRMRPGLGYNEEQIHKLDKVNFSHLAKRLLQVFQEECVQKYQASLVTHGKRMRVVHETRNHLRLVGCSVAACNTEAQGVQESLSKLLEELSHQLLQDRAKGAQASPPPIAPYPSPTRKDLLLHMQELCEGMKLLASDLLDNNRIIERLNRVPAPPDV
To be noted: at 0.1 µM.

Chain of Sphingosine kinase 1 (Homo sapiens) (Q9NYA1 whole entry): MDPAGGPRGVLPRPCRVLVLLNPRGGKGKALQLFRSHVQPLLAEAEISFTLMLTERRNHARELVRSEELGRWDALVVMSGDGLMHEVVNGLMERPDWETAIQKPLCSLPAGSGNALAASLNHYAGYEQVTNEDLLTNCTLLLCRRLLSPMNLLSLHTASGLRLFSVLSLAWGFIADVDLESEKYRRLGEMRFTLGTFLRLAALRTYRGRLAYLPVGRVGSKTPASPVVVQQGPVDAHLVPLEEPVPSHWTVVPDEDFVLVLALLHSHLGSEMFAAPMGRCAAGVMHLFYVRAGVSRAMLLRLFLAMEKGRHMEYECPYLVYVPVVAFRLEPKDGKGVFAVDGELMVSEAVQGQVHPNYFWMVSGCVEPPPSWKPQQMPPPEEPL

With `Cc1ccc2c(-c3ccnc(Nc4ccc5c(c4)OCCO5)n3)c(-c3ccc(C(F)(F)F)cc3)nn2n1`, the inhibition in assay [1] is -4.65%; in assay [2] it was -0.54%; in assay [3] it was 1.85%; in [4], 9.31%; in assay [5] it was 1.49%; in [6], 0.44%. The inhibition in assay [7] was 0.46%; in [8], -1.92%; in assay [9] it was -5.04%; in [10] it was 4.65%.
Consider `Oc1cccc(-c2nc(-c3ccccc3)[nH]c2-c2ccncc2)c1`, for which the inhibition is -1.58% in assay [1]; 0.02% in assay [2]; -1.65% in assay [3]; 3.96% in assay [4]; 9.51% in assay [5]; 2.95% in [6]. The inhibition in [7] was determined as 5.47%; in [8], 5.25%; in [9], 3.12%; in [10], 5.43%.
For `NS(=O)(=O)c1ccc(Nc2cc(-c3cccc(O)c3)n[nH]2)cc1`, the inhibition is -2.64% in assay [1]; 0.05% in [2]; -0.8% in [3]; 2.68% in assay [4]; 3.26% in assay [5]; 2.32% in [6]. Also, the inhibition in assay [7] is 2.31%; in [8] it was 4.33%; in assay [9], 5.24%; in assay [10], 6.1%.
As to `CN(c1ccc(NC(=O)Nc2ccc(OC(F)(F)F)cc2)cc1)c1ccnc(Nc2cccc(S(N)(=O)=O)c2)n1`, the inhibition in [1] is 0.54%; in [2], -0.4%; in assay [3], 1.23%; in assay [4] it was 2.7%; in assay [5] it was 1.68%; in assay [6], 8.41%. The inhibition in assay [7] is 3.54%; in [8], 3.29%; in [9], 2.85%; in [10], 5.07%.
Turning to `CN(C)c1cc2c(Nc3ccc4c(cnn4Cc4ccccc4)c3)ncnc2cn1`, the inhibition in [1] was -2%; in assay [2], -0.22%; in assay [3], -1.13%; in assay [4], 1.2%; in assay [5], -0.12%; in assay [6] it was 3.64%. Moreover, the inhibition in assay [7] came out at 8.41%; in assay [8] it was 3.68%; in [9] it was 3.14%; in assay [10], 3.9%.
Take `Cc1ccc2c(-c3ccnc(Nc4cccc(C(F)(F)F)c4)n3)c(-c3ccccc3)nn2n1`: the inhibition in assay [1] was -0.04%; in assay [2], 0%; in assay [3] it was 0%; in assay [4], 1.2%; in assay [5], 3.98%; in assay [6], 1.79%. Moreover, the inhibition in assay [7] stood at 5.16%; in assay [8], 4.63%; in [9] it was 8.3%; in assay [10], 7.46%.
`NC(=O)c1cccc(Nc2nccc(Nc3cccc(F)c3)n2)c1`: the inhibition in assay [1] amounted to 0.76%; in assay [2], 0%; in assay [3], 0.34%; in assay [4], 1.61%; in assay [5] it was 3.67%; in assay [6], 0.56%. Besides, the inhibition in assay [7] was 4.67%; in assay [8] it was 6.25%; in [9], 22.3%; in [10], 2.08%.
`COC(=O)c1ccc2c(c1)C(=Cc1cc(Br)c(O)c(Br)c1)C(=O)N2`: the inhibition in assay [1] was -3.43%; in assay [2] it was -0.52%; in assay [3], -0.45%; in assay [4], 14.7%; in assay [5], 47%; in [6], 5.93%. Moreover, the inhibition in [7] is 3%; in assay [8], 6.94%; in assay [9] it was 8.75%; in assay [10], 7.2%.
`C[C@@H](Oc1cc(-n2cnc3ccc(OCC4CCN(C)CC4)cc32)sc1C(N)=O)c1ccccc1C(F)(F)F`: the inhibition was 1.96% in [1]; -2.47% in assay [2]; -0.08% in assay [3]; 6.68% in [4]; 7.31% in assay [5]; -3.27% in [6]. For the same molecule, the inhibition in [7] is -3.79%; in [8] it was -5.4%; in [9] it was -3.39%; in assay [10], -3.26%.
`CCS(=O)(=O)c1ccc(OC)c(Nc2ncc(-c3cccc(OC)c3)o2)c1`: the inhibition in assay [1] is 1.37%; in assay [2], 0%; in assay [3], -2%; in assay [4], 5.03%; in [5] it was 29.3%; in [6] it was 5.66%. Besides, the inhibition in assay [7] was -4.47%; in assay [8], 3.95%; in [9], 1.16%; in assay [10], 0.74%.
As for `CN(C)C(=O)O[C@H]1CN[C@H](C#Cc2cc3ncnc(Nc4ccc(OCc5cccc(F)c5)c(Cl)c4)c3s2)C1`, the inhibition was -2.15% in assay [1]; -0.26% in assay [2]; 0.69% in assay [3]; 0.63% in assay [4]; 0.63% in assay [5]; 1.66% in assay [6]. Moreover, the inhibition in [7] was 2.62%; in [8], 3.17%; in [9], -7.42%; in assay [10], 1.55%.
`c1ccc(Nc2ncc(-c3ccccc3)o2)cc1`: the inhibition was 5.25% in assay [1]; 0.84% in assay [2]; 7.14% in assay [3]; 8.1% in assay [4]; 4.81% in assay [5]; 4.42% in assay [6]. The inhibition in assay [7] is 6.78%; in [8], 5.92%; in assay [9], 7.79%; in [10], 3.13%.
Take `NS(=O)(=O)c1ccc(N/N=C2\C(=O)Nc3ccc(Cl)cc32)cc1`: the inhibition in [1] is -4.27%; in [2], 0%; in [3] it was -3.44%; in [4], 4.94%; in assay [5], 14%; in assay [6] it was -0.36%. Also, the inhibition in assay [7] amounted to 10.7%; in [8] it was 4.8%; in assay [9] it was 5.46%; in assay [10], 7.49%.
On to `NS(=O)(=O)c1ccc(NC=C2C(=O)Nc3ccc4ncsc4c32)cc1`, for which the inhibition was 3.96% in assay [1]; 1.68% in [2]; 2.35% in assay [3]; 15.7% in [4]; 46.4% in [5]; 13.6% in assay [6]. The inhibition in assay [7] worked out at 23.5%; in assay [8] it was 10.6%; in assay [9] it was 19.2%; in assay [10], 19.3%.

The values above are taken from ChEMBL document CHEMBL1961873, “Compounds: GSK PKIS; Assays: Nanosyn kinase panel” (2012).
